Data taken from PubChem BioAssay (EPA / NIEHS).
Inconclusive results are not listed. Where a structure was tested more than once in an assay, its records may differ in their call. Activity calls are given as the source filed them. Rule for the calls, unless noted: active = hit-call score of the fitted dose curve at least 0.9, where 1 is the maximum; inconclusive = response in the unintended direction; inactive = score below 0.9.

Experiments:
[1] = CCTE_Deisenroth_AIME_384WELL_CTox_Active: Cytotoxicity Assessment (CTOX) in CCTE's 384-well Estrogen Receptor Transactivation Assay with AIME metabolic competence (metabolism positive), Deisenroth Lab (AID 2284037);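 note: chemicals first conditioned 2 h by alginate-bound induced rat liver S9 before cells; activity means signal loss indicating cell death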
Method in brief: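 Cytotoxicity in VM7Luc4E2 breast cells, 24 hour, measured as protease-substrate fluorescence loss, after 2-hour metabolic conditioning with induced rat hepatic S9 in alginate microspheres. Concentrations 0.002 - 200 uM, 10 points, bidirectional fitting.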

[2] = CCTE_Deisenroth_AIME_384WELL_CTox_Inactive: Cytotoxicity Assessment (CTOX) in CCTE's 384-well Estrogen Receptor Transactivation Assay without AIME metabolic competence (metabolism negative), Deisenroth Lab (AID 2284039);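 note: cell viability via live-cell protease substrate cleaved to fluorescent probe; cells exposed 24 h to medium preincubated 2 h with alginate-water beads without S9; loss of fluorescence signal means loss of viability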
Method in brief: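 Fluorescent protease-substrate viability readout after 24 h exposure of VM7Luc4E2 cells to conditioned medium. Chemicals (0.002–200 uM) first sat 2 h over alginate-water beads, no S9. Data fitted bidirectionally, loss of signal meaning viability loss.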

[3] = CCTE_Shafer_MEA_acute_AB: CCTE's Alamar Blue Assay for Cytotoxicity in the Neural Acute Assay, Shafer Lab (AID 2284069);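 note: active compounds lower the viability signal compared with DMSO wells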
Method in brief: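 Resazurin reduction (CellTiter Blue, 1:6 in fresh medium) read at ex 544/em 590 nm marks viability loss relative to DMSO. Cells: primary rat cortical neuron networks on microelectrode arrays, treated after baseline recording at 13 or 15 days in vitro.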

[4] = CCTE_Shafer_MEA_dev_active_electrodes_number: CCTE's Neural Network Formation Assay for Number of Active Electrodes, Shafer Lab (AID 2284040);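 for AC50: potency for loss of active electrodes versus DMSO so lower counts are hits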
Method in brief: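 Developing rat cortical networks on MEAs, exposed DIV 0–12. Value is the AUC of active-electrode counts (≥5 spikes/min) from days 5, 7, 9, 12, relative to DMSO.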

[5] = CCTE_Shafer_MEA_dev_burst_rate: CCTE's Neural Network Formation Assay for Burst Rate, Shafer Lab (AID 2284042; active = hit-call score of the fitted dose curve at least 0.9, where 1 is the maximum; inactive = score below 0.9)
Method in brief: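 Exposure ran continuously over 12 days of network development in rat cortical cultures, with compound refreshed during full media changes on DIV 5 and 9. Single-electrode bursts per recording time, well-mean over active electrodes, trapezoidal AUC across days 5–12, fitted downward relative to DMSO.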

[6] = CCTE_Shafer_MEA_dev_bursting_electrodes_number: CCTE's Neural Network Formation Assay for Number of Bursting Electrodes, Shafer Lab (AID 2284043);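 for AC50: potency is for loss of bursting electrodes relative to DMSO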
Method in brief: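 Number of electrodes reaching ≥1 burst every 2 min was recorded at DIV 5, 7, 9 and 12 and collapsed as trapezoidal area under the curve. Cultures were rat cortical neurons on MEA plates, dosed continuously from plating with medium and treatment refreshed on DIV 5 and 9.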

[7] = CCTE_Shafer_MEA_dev_per_burst_interspike_interval: CCTE's Neural Network Formation Assay for Burst Interspike Interval, Shafer Lab (AID 2284044; active = hit-call score of the fitted dose curve at least 0.9, where 1 is the maximum; inactive = score below 0.9;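 note: mean spike spacing inside bursts as AUC over recordings on days 5 7 9 12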)
Method in brief: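 Neurons from rat cortex plated onto PEI-coated MEA wells with laminin […] at 1.5 x 10^5 cells/well, then treated from day 0. Media and compound fully replaced on DIV 5 and 9. Extracellular spontaneous firing recorded four times; interspike interval per burst summarised as AUC.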

[8] = CCTE_Shafer_MEA_dev_interburst_interval_mean: CCTE's Neural Network Formation Assay for Mean Interburst Interval, Shafer Lab (AID 2284046; active = hit-call score of the fitted dose curve at least 0.9, where 1 is the maximum; inactive = score below 0.9;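 note: well-mean interburst interval of bursting electrodes as AUC over four recording days; curve fitted for decrease in interburst interval relative to DMSO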)
Method in brief: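 Primary rat cortical neurons on PEI-coated 48-well MEA plates (laminin added with cells at plating) (16 electrodes/well), exposed from plating day 0 with renewal at DIV 5 and 9. Mean inter-burst interval averaged over bursting electrodes, AUC across days 5, 7, 9, 12; DMSO baseline.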

[9] = CCTE_Shafer_MEA_dev_inter_network_spike_interval_mean: CCTE's Neural Network Formation Assay for Mean Inter-network Spike Interval, Shafer Lab (AID 2284047; active = hit-call score of the fitted dose curve at least 0.9, where 1 is the maximum; inactive = score below 0.9)
Method in brief: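 Mean time between consecutive network-spike peaks, recorded extracellularly (adaptive spike detection) on DIV 5, 7, 9 and 12, summarized as trapezoidal AUC. Rat cortical cultures on MEAs dosed continuously days 0–12, re-dosed at feeds; loss-of-signal fit relative to DMSO.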

[10] = CCTE_Shafer_MEA_dev_network_spike_number: CCTE's Neural Network Formation Assay for Number of Network Spikes, Shafer Lab (AID 2284048; active = hit-call score of the fitted dose curve at least 0.9, where 1 is the maximum; inactive = score below 0.9;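 note: synchronized bursts across electrodes counted on days 5 7 9 12 and integrated as AUC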)
Method in brief: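 Number of network spikes (coordinated firing across electrodes) recorded on days 5, 7, 9 and 12 and summarised as area under the curve. Rat cortical cultures on MEA, continuous compound exposure with full medium/treatment exchange at DIV 5 and 9.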

[11] = CCTE_Shafer_MEA_dev_network_spike_peak: CCTE's Neural Network Formation Assay for Mean Number of Electrodes in Network Spike, Shafer Lab (AID 2284049; active = hit-call score of the fitted dose curve at least 0.9, where 1 is the maximum; inactive = score below 0.9;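 for AC50: fitted for loss of signal meaning fewer electrodes in network spikes than DMSO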)
Method in brief: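 Rat cortical primary culture, 1.5 x 10^5 cells/well, 48-well MEA (16 electrodes/well). Dosing day 0 through DIV 12, full media/compound exchange DIV 5, 9. AxIS adaptive spike detection; AUC over days 5/7/9/12; loss-of-signal vs DMSO.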

[12] = CCTE_Shafer_MEA_dev_spike_duration_mean: CCTE's Neural Network Formation Assay for Mean Spike Duration, Shafer Lab (AID 2284051; active = hit-call score of the fitted dose curve at least 0.9, where 1 is the maximum; inactive = score below 0.9;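 note: mean network spike duration pooled as area under curve over DIV 5 to 12 recordings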)
Method in brief: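 Spontaneous activity was recorded on days 5, 7, 9 and 12 from rat cortical cultures grown on microelectrode arrays and dosed continuously from day 0, with media and compound renewed after the DIV 5 and 9 recordings. Network-spike duration was collapsed by area under the curve.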

[13] = CCTE_Shafer_MEA_dev_network_spike_duration_std: CCTE's Neural Network Formation Assay for Standard Deviation of Network Spike Duration, Shafer Lab (AID 2284052; active = hit-call score of the fitted dose curve at least 0.9, where 1 is the maximum; inactive = score below 0.9;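 note: hits are decreases in network spike duration SD versus DMSO vehicle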)
Method in brief: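 Network spike duration variability was collapsed across recordings on days 5, 7, 9 and 12 by trapezoidal area-under-curve and fitted downward against DMSO. Cultures were rat cortical neurons on PEI-coated MEA plates, dosed continuously from plating, refed with compound DIV 5/9.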

[14] = CCTE_Shafer_MEA_dev_per_network_spike_spike_number_mean: CCTE's Neural Network Formation Assay for Mean Number of Spikes in a Network Spike, Shafer Lab (AID 2284053; active = hit-call score of the fitted dose curve at least 0.9, where 1 is the maximum; inactive = score below 0.9)
Method in brief: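 Mean spike count within each network spike, taken in a 0.05 s window at its peak, was recorded on days 5, 7, 9 and 12 and integrated as trapezoidal area under the curve. Rat cortical cultures on MEA plates received continuous compound from day 0, refreshed at medium changes on DIV 5 and 9.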

[15] = CCTE_Shafer_MEA_dev_per_network_spike_spike_percent: CCTE's Neural Network Formation Assay for Percent of Spikes in a Network Spike, Shafer Lab (AID 2284054; active = hit-call score of the fitted dose curve at least 0.9, where 1 is the maximum; inactive = score below 0.9)
Method in brief: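 Metric: fraction of spikes falling in a 0.05 s window at network-spike peaks. Recordings were made on days 5, 7, 9 and 12 and collapsed by trapezoidal AUC. Cultures were rat cortical neurons on MEA plates, dosed continuously from plating, re-dosed at media changes.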

[16] = CCTE_Shafer_MEA_dev_LDH: CCTE's Lactate Dehydrogenase Assay for Cytotoxicity in the Neural Network Formation Assay, Shafer Lab (AID 2284068);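 note: exposure for twelve days from plating with re-dosing on DIV 5 and 9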
Method in brief: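 Primary rat cortical neurons were cultured on PEI-coated MEA plates and exposed from plating through day 12, with compound renewed at medium changes on DIV 5 and 9. LDH activity was read spectrophotometrically; loss of signal versus DMSO indicates reduced viability.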

DIO2 (gene 1734) = experiment: CCTE_GLTED_hDIO2: CCTE's human Deiodinase 2 (DIO2) Inhibition Assay, Great Lakes Toxicology and Ecology Division (GLTED) Lab (AID 2284050)
Method in brief: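 Readout: absorbance from Sandell-Kolthoff detection of free iodide released by human DIO2 during a 3 h incubation with chemical. Cell-free format, n=3; activity fitted relative to DMSO negative control.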

DIO3 (gene 1735) = experiment: CCTE_GLTED_hDIO3: CCTE's human Deiodinase 3 (DIO3) Inhibition Assay, Great Lakes Toxicology and Ecology Division (GLTED) Lab (AID 2284055);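 note: potency is for inhibition seen as loss of released iodide signal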
Method in brief: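 hDIO3 (adenovirus-expressed) + test chemical, 3 h incubation; free iodide quantified by Sandell-Kolthoff reaction, absorbance read-out. DMSO negative control, n=3.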

Question: With `CC(C)N1C(=O)N(c2ccccc2)CSC1=NC(C)(C)C` as the compound, how does the outcome [1] read?
Answer: inactive

Question: What about the outcome [2] of the same compound?
Answer: inactive

Question: What about the outcome [3] of the same compound?
Answer: inactive

Question: For `Nc1c(Cl)c(Cl)nc(C(=O)O)c1Cl`, which outcome [1] is on record?
Answer: inactive

Question: What about the outcome [2] of the same compound?
Answer: inactive

Question: Which results are given for `COC(=O)NC(=S)Nc1ccccc1NC(=S)NC(=O)OC`?
Answer: outcome [1]: inactive; outcome [2]: inactive

Question: Which outcome [1] does the source give for `CCSC(=O)N1CCCCCC1` here?
Answer: inactive

Question: What about the outcome [2] of the same compound?
Answer: inactive

Question: And the AC50 [4]?
Answer: 3.42 µM (active)

Question: And the outcome [5]?
Answer: inactive

Question: What about the AC50 [6] of the same compound?
Answer: 1.93 µM (active)

Question: And the outcome [7]?
Answer: inactive

Question: And the outcome [8]?
Answer: inactive

Question: What about the outcome [9] of the same compound?
Answer: inactive

Question: What about the outcome [10] of the same compound?
Answer: inactive

Question: What about the AC50 [11] of the same compound?
Answer: 5.75 µM (active)

Question: And the outcome [11]?
Answer: inactive

Question: What about the outcome [12] of the same compound?
Answer: inactive

Question: And the outcome [13]?
Answer: inactive

Question: What about the outcome [14] of the same compound?
Answer: inactive

Question: What about the outcome [15] of the same compound?
Answer: inactive

Question: What about the outcome [16] of the same compound?
Answer: inactive

Question: Which results are given for `COc1cc(OC)nc(NC(=O)NS(=O)(=O)c2ncccc2OCC(F)(F)F)n1`?
Answer: outcome [1]: inactive; outcome [2]: inactive

Question: For `COc1ccc(-c2ccccc2)cc1NNC(=O)OC(C)C`, which AC50 [1] is on record?
Answer: 79.5 µM (active)

Question: And the AC50 [2]?
Answer: 77.9 µM (active)

Question: Which outcome [1] does the source give for `CCCCOCN(C(=O)CCl)c1c(CC)cccc1CC` here?
Answer: inactive

Question: And the AC50 (DIO2 (gene 1734))?
Answer: 17.6 µM (active)

Question: And the AC50 (DIO3 (gene 1735))?
Answer: 37.6 µM (active)

Question: For `CC(C)=CC1C(C(=O)OCc2coc(Cc3ccccc3)c2)C1(C)C` (stereo not given), which outcome [1] is on record?
Answer: inactive

Question: What about the outcome [2] of the same compound?
Answer: inactive

Question: What about the outcome [4] of the same compound?
Answer: inactive

Question: And the outcome [5]?
Answer: inactive

Question: What about the outcome [6] of the same compound?
Answer: inactive

Question: And the outcome [7]?
Answer: inactive

Question: And the outcome [8]?
Answer: inactive

Question: What about the outcome [9] of the same compound?
Answer: inactive

Question: What about the outcome [10] of the same compound?
Answer: inactive

Question: What about the outcome [11] of the same compound?
Answer: inactive

Question: And the AC50 (DIO2 (gene 1734))?
Answer: 38.5 µM (active)

Question: What about the outcome [12] of the same compound?
Answer: inactive

Question: What about the outcome [13] of the same compound?
Answer: inactive

Question: What about the outcome [14] of the same compound?
Answer: inactive

Question: And the outcome [15]?
Answer: inactive

Question: And the AC50 (DIO3 (gene 1735))?
Answer: 40.5 µM (active)

Question: What about the AC50 [16] of the same compound?
Answer: 14.1 µM (active)

Question: What about the outcome [3] of the same compound?
Answer: inactive

Question: Which outcome [1] does the source give for `COCc1cnc(C2=NC(C)(C(C)C)C(=O)N2)c(C(=O)O)c1` (stereo not given) here?
Answer: inactive

Question: What about the outcome [2] of the same compound?
Answer: inactive

Question: What does the source list for `CC(C)Oc1cccc(NC(=O)c2ccccc2C(F)(F)F)c1`?
Answer: outcome [1]: inactive; outcome [2]: inactive

Question: With `CCOc1nc(F)cc2nc(S(=O)(=O)Nc3c(Cl)cccc3Cl)nn12` as the compound, how does the outcome [1] read?
Answer: inactive

Question: What about the AC50 [2] of the same compound?
Answer: 146 µM (active)

Question: What about the outcome [3] of the same compound?
Answer: inactive
